Compounds with a hit are over-represented: about 10% of the library has one in this group of screens.
Luciferase inh – Firefly luciferase inhibition profiling of diverse chemical library using quantitative high-throughput screening; Luciferin 4-monooxygenase (Photinus pyralis), P08659; purified P. pyralis luciferase, luminescence, biochemical; Potency, µM (top dose mostly 115 µM), usual class: inhibitors; 2.5% of 76,000 active; also: nearly all actives have a fitted effect of over 65% in size
Target sequence (P08659 whole entry, looked up): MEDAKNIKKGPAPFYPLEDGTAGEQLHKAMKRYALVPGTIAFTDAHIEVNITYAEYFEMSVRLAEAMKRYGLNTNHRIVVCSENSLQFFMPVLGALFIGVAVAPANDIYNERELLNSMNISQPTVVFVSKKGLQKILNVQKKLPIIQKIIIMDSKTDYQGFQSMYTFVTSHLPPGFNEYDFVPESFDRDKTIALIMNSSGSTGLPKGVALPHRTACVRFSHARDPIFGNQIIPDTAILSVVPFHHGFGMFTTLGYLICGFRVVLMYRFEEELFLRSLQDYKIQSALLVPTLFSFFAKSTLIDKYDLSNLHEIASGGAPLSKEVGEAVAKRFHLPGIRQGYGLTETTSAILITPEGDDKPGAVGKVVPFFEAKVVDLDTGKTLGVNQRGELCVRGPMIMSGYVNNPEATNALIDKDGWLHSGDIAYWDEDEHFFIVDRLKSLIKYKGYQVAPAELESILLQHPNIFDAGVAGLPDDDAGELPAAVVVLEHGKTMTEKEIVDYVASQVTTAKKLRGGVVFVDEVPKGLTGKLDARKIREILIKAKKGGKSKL
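Luminescence read by CCD imaging after purified firefly luciferase (10nM final) was added to substrate buffer holding 10uM D-luciferin and 10uM ATP, pH 7.5, pre-dosed with compound.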
NPR1 antag – Natriuretic polypeptide receptor (hNpr1) antagonism - Primary qHTS; Atrial natriuretic peptide receptor 1 (Homo sapiens), P16066; HEK293 hNpr1 GloSensor cGMP, ANP-stimulated luminescence; Potency, µM (highest dose often 46.3 µM), for inactives: at the top dose activity change, negative = inhibition, most hits filed as inhibitors; 1.6% of 76,000 active; calls by dose curve; also: nearly all actives have a fitted effect of over 60% in size
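HEK293 cells stably expressing human Npr1 and cGMP GloSensor pGS-40F, loaded 2 h with 2% GloSensor reagent, given compound 30 min at room temperature. Luminescence read before and 20 min after 0.1 nM hNppA.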
HEK293 tox – Cytotoxic Profiling in HEK 293 Cell Line of Diverse Libraries Using Quantitative High-Throughput Screening. HEK 293 viability, ATP luminescence (CellTiter-Glo), 48-72 h. AID 1345083, 2018. Potency, µM (top dose mostly 115 µM), without a hit: at the top dose activity change, negative = cytotoxicity, actives largely listed as inhibitors. 6.6% of 94,000 active; also: nearly all actives have a fitted effect of over 60% in size
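HEK 293 cells seeded at 250 cells/well were exposed to compound for 48 or 72 hr at 37 degree Celsius. Viability taken as ATP content by CellTiter-Glo luminescence.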
GPT2 inhibitor – Primary qHTS assay for inhibitors of Glutamate pyruvate transaminase 2 (GPT2) | Alanine aminotransferase 2 (Homo sapiens), Q8TD30 | Recombinant GPT2, coupled pyruvate oxidase/HRP Amplex Red fluorescence | Potency, µM (top dose mostly 57.7 µM), for the others: at the top dose activity change, negative = inhibition, usual class: inhibitors | 0.25% of 100,000 active | AID 1671188, 2021; also: nearly all actives have a fitted effect of over 60% in size
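Inhibition is scored from Amplex Red fluorescence generated when pyruvate oxidase and HRP act on pyruvate released by GPT2. Reactions contain 10ng/uL enzyme, 250uM a-KG and 2mM L-alanine and run 30 min at room temperature.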
3T3 cytotox – Cytotoxic Profiling in NIH 3T3 Cell Line of Diverse Libraries Using Quantitative High-Throughput Screening. NIH 3T3 viability, CellTiter-Glo ATP luminescence, 48-72 h. Potency, µM (doses to about 96.7 µM), for the others: at the highest dose activity change, negative = cytotoxicity, usual class: inhibitors. 4.3% of 94,000 active. AID 1345082, 2018; also: nearly all actives have a fitted effect of over 55% in size
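ATP-dependent luminescence (CellTiter-Glo) served as the viability signal for NIH 3T3 cells treated with compound for 48 or 72 hr at 37 °C.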
The depositor's hits bear a star; i = inactive; ? = inconclusive; nt = no result given; ! = repeats disagree; [ ] = another dose, or the depositor's remark. Unless noted, calls follow the shape of the dose curve; as a rule, active = well fitted curve in the direction sought with a large enough effect; inconclusive = small, poorly fitted or top-dose-only effect, or another doubt; inactive = no such curve, though single readings can be large; an effect the other way counts as inactive or inconclusive. % is scaled to controls: 0 for no effect and ±100 for the full control effect; potency is read from the fitted curve at half-maximal effect.

SMILES | Luciferase inh | NPR1 antag | HEK293 tox | GPT2 inhibitor | 3T3 cytotox
CN(Cc1ccccc1C(F)(F)F)C(=O)c1ccccc1 | i | 23%[70.6 µM] | ? | 1%[88.5 µM] | -16%[138 µM]
COc1ccnc(-c2nnc3ccc(N(C)CCN(C)C)nn23)c1 | i | 1%[70.6 µM] | 2%[172 µM] | 1%[88.5 µM] | 100µM*
CC1Oc2ccc(NC(=O)COc3ccccc3)cc2CN(Cc2ccccc2Cl)C1=O (centres undefined) | i | -5% | 25µM* | i | ?
Cc1csc(NC(=O)c2ccc3c(c2)OCCN(CCC(F)(F)F)C3)n1 | ? | -9%[70.6 µM] | 79µM* | -23%[88.5 µM] | ?
CN1CCN(Cc2cn3c(=O)n(C)cc(-c4ccccc4F)c3n2)CC1 | i | 0%[70.6 µM] | ? | 4%[88.5 µM] | i
Cc1cc(-c2cnc3n[nH]c(-c4ccc5c(c4)OCO5)c3n2)ccn1 | i | -19%[70.6 µM] | -17%[172 µM] | -1%[88.5 µM] | ?
CNC(=O)c1cc(C)nc2onc(C3CCCN(C(=O)CN(C)C)C3)c12 (centres undefined) | nt | nt | -7% | nt | -4%
Cc1ccc(NC(=O)Cn2c(N3CCCCC3)nc(C)c(C)c2=O)cc1C | i | -1% | 22µM* | -1% | ?
COc1ccc(C2Cn3nnc(C(=O)N4CCN(C(=O)c5ccc(C)cc5)CC4)c3CO2)cc1 (centres undefined) | i | -25% | ? | 2% | -17%
COc1ccc(NC(=O)N2Cc3[nH]cnc3C[C@H]2c2nc(-c3ccc4ccccc4c3)no2)cc1 | i | -5% | ? | i | ?
N#Cc1cccc(CN2CC(CNc3ccccc3)C3(C2)CN(c2ccccc2)C3)c1 (centres undefined) | i | 4%[70.6 µM] | ? | -15%[88.5 µM] | -6%[138 µM]
O=C(NCc1cccnc1)C1CCc2nnc(-c3cccc(C(F)(F)F)c3)n21 (centres undefined) | nt | nt | 3% | -10% | -14%
O=C(C1CCCN1C(=O)c1ccc(C(F)(F)F)cc1)N1CCC(N2CCCC2=O)CC1 (centres undefined) | nt | nt | -1% | i | -16%
Cc1cc(=O)n(CC(=O)Nc2ccc(C(C)C)cc2)c(N2CCc3ccccc3C2)n1 | i | -13% | ? | 4% | 25µM*
COc1ccc(CCNC(=O)c2cn3cc(-c4cccc(OC)c4)sc3n2)cc1 | nt | nt | ? | -5% | ?
CC(C)(C)C(=O)NC1CCCc2c1[nH]c1ccc(F)cc21 (centres undefined) | i | -7% | 45µM* | -31% | ?
O=C1CC2(CCN(C(=O)C3CCCN3C(=O)Cc3ccc(F)cc3)CC2)Oc2ccccc2N1 (centres undefined) | nt | nt | -22% | -15% | -19%
CCC1Oc2ccc(NC(=O)c3cccc(F)c3)cc2CN(Cc2ccccc2F)C1=O (centres undefined) | i | -2% | 35µM* | -22% | ?
COc1ccc(CC(=O)N2CCN(c3nccc(Nc4ccccc4F)n3)CC2)cc1 | nt | nt | 45µM* | -1% | ?
O=C(O)COc1ccc(-c2nccc3c2C(=O)N(Cc2c[nH]c4ccccc24)CC(CNC(=O)c2cccc(Cl)c2)O3)cc1 (centres undefined) | i | 2% | -10% | -17% | 32µM*
C=CCOc1cc(C)c2c(c1C)[C@H](O)C([C@H](C)C(=O)NCCOC)CC2 (some centres undefined) | i | 7%[70.6 µM] | -6%[172 µM] | 4%[88.5 µM] | 0%[174 µM]
O=C(NCc1ccccc1)C1=NO[C@@H]2CN(Cc3cccc(F)c3F)C[C@H]12 | i | 7%[70.6 µM] | ? | -13%[88.5 µM] | -28%[138 µM]
CC1CCC(NC(=O)C2CCN(c3cc(C(F)(F)F)ncn3)CC2)CC1 (centres undefined) | ? | 2.2µM* | ? | i | ?
COc1cccc(Nc2nc(-c3c(C)noc3C)cc3cc(CN(C)C)oc23)c1 | i | 1%[70.6 µM] | 45µM* | i | 45µM*
O=C(c1cc(-c2ccccc2)c2nncn2n1)N1CCOCC1 | nt | nt | 3%[172 µM] | i | -6%[138 µM]
SMILES | Luciferase inh | NPR1 antag | HEK293 tox | GPT2 inhibitor | 3T3 cytotox
Cc1noc(C)c1-c1cc2c(cc(-c3ccccc3)n2C)c(-c2cnn(C)c2)n1 | i | -22%[70.6 µM] | 20µM* | 1%[88.5 µM] | 11µM*
O=C(c1ccc(Cl)cc1)N1CCN(c2cc(-c3ccc(F)cc3)[nH]n2)CC1 | i | ? | ? | -1% | 35µM*
C[S+](=O)([O-])c1ccc(-c2nnc3ccc(C(=O)NCCc4ccc(Cl)cc4)cn23)cc1 | nt | nt | ? | i | ?
Cc1cccc(-c2nc3ccc(C(=O)NC4CCCCCC4)cc3o2)n1 | nt | nt | 79µM* | -14%[88.5 µM] | ?
Cc1ccc(CC(=O)N2CCN(C(=O)c3nnn4c3COC(c3ccccc3)C4)CC2)cc1 (centres undefined) | i | -14% | -25% | 3% | -14%
CCC1Oc2ccc(NC(=O)COC)cc2CN(Cc2ccc(F)cc2)C1=O (centres undefined) | i | 0% | ? | 2% | -22%
COc1ccc(CCNC(=O)CNC(=O)c2cccc(-c3ccsc3)c2)cc1 | nt | nt | ? | i | -9%
COc1cccc(CN2CCc3c(cc(C(=O)Nc4ccccc4OC)n3C)C2)c1 | 16µM* | -3% | 40µM* | i | ?
COc1cc(Cl)ccc1C(=O)N[C@@H]1CN(c2ncccn2)C[C@H]1CN(C)C | i | -1% | -2% | i | -13%
COc1ccc(-c2cc(C[C@H]3CNCC[C@H]3CC(=O)N3CCC(Cc4ccccc4)CC3)no2)cc1 | i | 0% | ? | 2% | ?
COc1ccccc1Nc1ccnc(N2CCCC(C(=O)NCCc3ccccc3)C2)n1 (centres undefined) | nt | nt | ? | i | 16µM*
O=C(NCc1cccnc1Oc1ccc(F)cc1F)c1cc(C2CC2)[nH]n1 | i | -20% | 8.9µM* | 4% | ?
CN1C(=O)CCC2(CNC(=O)c3ccncc3)CCCC=C12 (centres undefined) | i | 7% | 0% | -20% | 0%
CCOc1ccc2c(n1)CCN(C(=O)Nc1ccc(C)c(C)c1)C2 | 28µM* | -10% | ? | i | ?
O=C(Nc1ccc(F)c(Cl)c1)C1=NO[C@@H]2CN(CCc3ccccc3)C[C@H]12 | i | -1%[70.6 µM] | 112µM* | -12%[88.5 µM] | ?
C=CCN(C)C(=O)[C@@H]1Cc2cn(Cc3nccn3C)c3cccc(c23)[C@H](CC(C)C)N1 | i | 4%[70.6 µM] | 100µM* | 2%[88.5 µM] | ?
CCCn1c(C)cnc1CC1CCCN(Cc2cccc(OC)c2)C1 (centres undefined) | nt | nt | ? | i | ?
